Measured values as given in PubChem BioAssay (EPA / NIEHS).
Active and inactive are the calls of the source. How the source made its calls: active means hit-call score of the fitted dose curve at least 0.9, where 1 is the maximum; inactive means score below 0.9.

Legend:
Settings in all cases: mRNA level, 48 h; actives raise or lower the signal
[1] = read-out: ABC Transporter (ABCB11), ABCB11 (gene 8647); assay: LTEA_HepaRG_ABCB11: Life Technologies and Expression Analysis (LTEA) Assay for ABC Transporter (ABCB11) using HepaRG (AID 2283463)
How it was run: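 Differentiated human HepaRG cells in serum-free induction medium, dosed in duplicate for 48 h. Eight-point half-log series from 100 uM in 0.5% DMSO; ABCB11 mRNA by qRT-PCR, normalized to ACTB, GAPDH, POLR2A, fitted bidirectionally versus DMSO.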

[2] = read-out: ABC Transporter (ABCC2), ABCC2 (gene 1244); assay: LTEA_HepaRG_ABCC2: Life Technologies and Expression Analysis (LTEA) Assay for ABC Transporter (ABCC2) using HepaRG (AID 2283464)
How it was run: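 HepaRG, 48 h post-plating; serum-free induction medium; cpd 8-pt, 100 uM top, half-log, 0.5% DMSO, duplicate, 48 h. Readout: ABCC2 mRNA by qRT-PCR, norm. ACTB/GAPDH/POLR2A. Bidirectional fit vs DMSO baseline.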

[3] = read-out: Broad substrate specificity ATP-binding cassette transporter ABCG2 (Homo sapiens) (UniProt Q9UNQ0); assay: LTEA_HepaRG_ABCG2: Life Technologies and Expression Analysis (LTEA) Assay for ABC Transporter (ABCG2) using HepaRG (AID 2283465)
How it was run: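 Differentiated HepaRG cells were exposed for 48 h in serum-free induction medium to 8 half-log concentrations, top 100 uM, in 0.5% DMSO. ABCG2 mRNA was measured by qRT-PCR, normalized to ACTB, GAPDH and POLR2A, with bidirectional fitting versus DMSO.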

[4] = read-out: ATP-citrate lyase (ACLY), ACLY (gene 47); assay: LTEA_HepaRG_ACLY: Life Technologies and Expression Analysis (LTEA) Assay for ATP-citrate lyase (ACLY) using HepaRG (AID 2283466)
How it was run: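 Differentiated HepaRG cells exposed 48 h in serum-free induction medium to eight half-log concentrations up to 100 uM in 0.5% DMSO, duplicates. Transcript measured by Fluidigm TaqMan qRT-PCR, normalized to ACTB, GAPDH, POLR2A; bidirectional fit versus DMSO.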

[5] = read-out: Peroxisomal acyl-coenzyme A oxidase 1 (ACOX1) gene, ACOX1 (gene 51); assay: LTEA_HepaRG_ACOX1: Life Technologies and Expression Analysis (LTEA) Assay for Peroxisomal acyl-coenzyme A oxidase 1 (ACOX1) gene using HepaRG (AID 2283467)
How it was run: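 HepaRG cells, plated 48 h then switched to serum-free induction medium, were exposed in duplicate for 48 h to 8-point half-log concentrations up to 100 uM in 0.5% DMSO. ACOX1 mRNA was measured by qRT-PCR, normalized to ACTB/GAPDH/POLR2A, and fitted bidirectionally versus DMSO.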

[6] = read-out: Alkaline Phosphatase, Placental (ALPP) gene, ALPP (gene 250); assay: LTEA_HepaRG_ALPP: Life Technologies and Expression Analysis (LTEA) Assay for Alkaline Phosphatase, Placental (ALPP) gene using HepaRG (AID 2283468)
How it was run: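 HepaRG, 48 h plating then 48 h dosing, serum-free induction medium, 0.5% DMSO. 8 conc, half-log, max 100 uM, duplicates. Endpoint: ALPP transcript by qRT-PCR, housekeeping-normalized; gain or loss fitted vs DMSO.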

[7] = read-out: Bcl-2 (BAD) gene, BAD (gene 572); assay: LTEA_HepaRG_BAD: Life Technologies and Expression Analysis (LTEA) Assay for Bcl-2 (BAD) gene using HepaRG (AID 2283469)
How it was run: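 Differentiated HepaRG cells were exposed in duplicate in 0.5% DMSO for 48 h to eight-point half-log concentrations up to 100 uM. BAD mRNA was measured by Fluidigm TaqMan qRT-PCR, normalized to ACTB, GAPDH and POLR2A, and fitted bidirectionally against DMSO.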

[8] = read-out: adenosine kinase (ADK) gene, ADK (gene 132); assay: LTEA_HepaRG_ADK: Life Technologies and Expression Analysis (LTEA) Assay for adenosine kinase (ADK) gene using HepaRG (AID 2283471)
How it was run: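 ADK expression quantified by qRT-PCR, normalised to three housekeeping genes, after 48 h exposure of HepaRG cells to eight concentrations (top 100 uM, half-log steps, duplicate, 0.5% DMSO). Up- or down-regulation fitted relative to vehicle.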

[9] = read-out: Alpha-fetoprotein (AFP) gene, AFP (gene 174); assay: LTEA_HepaRG_AFP: Life Technologies and Expression Analysis (LTEA) Assay for Alpha-fetoprotein (AFP) gene using HepaRG (AID 2283472)
How it was run: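 After a 48 h plating period, cells are moved to serum-free induction medium and dosed in duplicate (100 uM maximum, half-log dilutions, 0.5% DMSO) for another 48 h. Total RNA goes to TaqMan qRT-PCR; AFP signal is housekeeping-normalized.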

BCL2L11 (gene 10018) = assay: LTEA_HepaRG_BCL2L11: Life Technologies and Expression Analysis (LTEA) Assay for Bcl-2 (BCL2L11) gene using HepaRG (AID 2283473)
How it was run: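 Read-out is BCL2L11 transcript level by qRT-PCR, normalized to three housekeeping genes and fitted bidirectionally against 0.5% DMSO vehicle. HepaRG cells received chemicals for 48 h in serum-free induction medium, 100 uM down in half-log dilutions.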

[10] = read-out: Apolipoprotein A-V (APOA5) gene, APOA5 (gene 116519); assay: LTEA_HepaRG_APOA5: Life Technologies and Expression Analysis (LTEA) Assay for Apolipoprotein A-V (APOA5) gene using HepaRG (AID 2283474)
How it was run: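 Readout is APOA5 transcript level by qRT-PCR on Fluidigm dynamic arrays, normalized to three housekeeping genes. HepaRG cultures received chemicals for 48 h at up to 100 uM (half-log steps, 0.5% DMSO), with gain or loss scored relative to DMSO.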

[11] = read-out: Bcl-2 (BID) gene, BID (gene 637); assay: LTEA_HepaRG_BID: Life Technologies and Expression Analysis (LTEA) Assay for Bcl-2 (BID) gene using HepaRG (AID 2283476)
How it was run: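 Gain or loss of BID expression is fitted relative to 0.5% DMSO vehicle. Human HepaRG liver cells received a 48 h chemical exposure over an eight-point concentration range.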

Caspase-3 (Homo sapiens) = Caspase-3 (Homo sapiens) (UniProt P42574); assay: LTEA_HepaRG_CASP3: Life Technologies and Expression Analysis (LTEA) Assay for cysteine-aspartic acid protease (CASP3) using HepaRG (AID 2283477)
Caspase-3 (Homo sapiens), sequence (P42574 whole entry, looked up): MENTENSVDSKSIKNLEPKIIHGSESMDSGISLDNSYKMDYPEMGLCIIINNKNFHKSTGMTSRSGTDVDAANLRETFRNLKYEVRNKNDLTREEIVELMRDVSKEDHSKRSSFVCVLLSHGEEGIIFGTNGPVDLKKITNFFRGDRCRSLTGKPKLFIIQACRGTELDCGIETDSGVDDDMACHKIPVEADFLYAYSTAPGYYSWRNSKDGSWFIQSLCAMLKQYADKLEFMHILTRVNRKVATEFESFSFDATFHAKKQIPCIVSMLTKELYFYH
How it was run: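 Read-out is CASP3 mRNA level by TaqMan qRT-PCR in human HepaRG cells after 48 h chemical exposure. Eight half-log concentrations topping at 100 uM were tested in 0.5% DMSO; gain or loss was fitted relative to DMSO.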

[12] = read-out: Cytochrome P450 (CYP24A1), CYP24A1 (gene 1591); assay: LTEA_HepaRG_CYP24A1: Life Technologies and Expression Analysis (LTEA) Assay for Cytochrome P450 (CYP24A1) using HepaRG (AID 2283478)
How it was run: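 HepaRG, 48 h chemical exposure, 8-pt half-log CRC from 100 uM, 0.5% DMSO vehicle, duplicates. Endpoint: CYP24A1 mRNA by Fluidigm TaqMan qRT-PCR, normalized ACTB/GAPDH/POLR2A; gain/loss fit vs DMSO.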

[13] = read-out: Cytochrome P450 (CYP1A2), CYP1A2 (gene 1544); assay: LTEA_HepaRG_CYP1A2: Life Technologies and Expression Analysis (LTEA) Assay for Cytochrome P450 (CYP1A2) using HepaRG (AID 2283479)
How it was run: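 CYP1A2 transcript induction or loss, quantified by Fluidigm qRT-PCR against three housekeeping genes, was fitted bidirectionally against 0.5% DMSO controls. Human HepaRG cells received eight half-log concentrations from 100 uM over 48 h.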

[14] = read-out: cysteine-aspartic acid protease (CASP8), CASP8 (gene 841); assay: LTEA_HepaRG_CASP8: Life Technologies and Expression Analysis (LTEA) Assay for cysteine-aspartic acid protease (CASP8) using HepaRG (AID 2283480)
How it was run: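 Differentiated HepaRG cells in serum-free induction medium, 48 h exposure, eight-point half-log series from 100 uM in 0.5% DMSO, duplicates. CASP8 mRNA by qRT-PCR, normalized to ACTB, GAPDH, POLR2A; bidirectional fit versus DMSO.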

[15] = read-out: Cytochrome P450 (CYP2B6), CYP2B6 (gene 1555); assay: LTEA_HepaRG_CYP2B6: Life Technologies and Expression Analysis (LTEA) Assay for Cytochrome P450 (CYP2B6) using HepaRG (AID 2283481)
How it was run: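 HepaRG cells plated 48 h, switched to serum-free induction medium, then dosed 48 h (8 points, half-log from 100 uM, 0.5% DMSO). RNA isolated; CYP2B6 expression measured by qRT-PCR; gain or loss fitted relative to DMSO.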

[16] = read-out: Cytochrome P450 2C19 (Homo sapiens) (UniProt P33261); assay: LTEA_HepaRG_CYP2C19: Life Technologies and Expression Analysis (LTEA) Assay for CYP2C19 using HepaRG (AID 2283482)
How it was run: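 Transcript levels of CYP2C19 were quantified by qRT-PCR after HepaRG cells were treated for 48 hours with test chemicals up to 100 uM (eight half-log concentrations, 0.5% DMSO vehicle). Gain or loss of signal was fitted relative to DMSO.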

[17] = read-out: Bcl-2 (BAX) gene, BAX (gene 581); assay: LTEA_HepaRG_BAX: Life Technologies and Expression Analysis (LTEA) Assay for Bcl-2 (BAX) gene using HepaRG (AID 2283470)
How it was run: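 Concentration-response endpoint fitted in both directions relative to 0.5% DMSO vehicle. Human HepaRG cultures receive test chemicals for 48 h at up to 100 uM; BAX mRNA is quantified by qRT-PCR against housekeeping genes.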

[18] = read-out: Apoptosis regulator Bcl-2 (Homo sapiens) (UniProt P10415); assay: LTEA_HepaRG_BCL2: Life Technologies and Expression Analysis (LTEA) Assay for Bcl-2 gene using HepaRG (AID 2283475)
How it was run: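 Expression change of BCL2 mRNA in HepaRG after 48 h dosing, quantified by TaqMan qRT-PCR against three endogenous controls. Concentration-response used eight points up to 100 uM, vehicle 0.5% DMSO.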

Measured: AC50

Broad substrate specificity ATP-binding cassette transporter ABCG2 (Homo sapiens), sequence (Q9UNQ0 whole entry, looked up): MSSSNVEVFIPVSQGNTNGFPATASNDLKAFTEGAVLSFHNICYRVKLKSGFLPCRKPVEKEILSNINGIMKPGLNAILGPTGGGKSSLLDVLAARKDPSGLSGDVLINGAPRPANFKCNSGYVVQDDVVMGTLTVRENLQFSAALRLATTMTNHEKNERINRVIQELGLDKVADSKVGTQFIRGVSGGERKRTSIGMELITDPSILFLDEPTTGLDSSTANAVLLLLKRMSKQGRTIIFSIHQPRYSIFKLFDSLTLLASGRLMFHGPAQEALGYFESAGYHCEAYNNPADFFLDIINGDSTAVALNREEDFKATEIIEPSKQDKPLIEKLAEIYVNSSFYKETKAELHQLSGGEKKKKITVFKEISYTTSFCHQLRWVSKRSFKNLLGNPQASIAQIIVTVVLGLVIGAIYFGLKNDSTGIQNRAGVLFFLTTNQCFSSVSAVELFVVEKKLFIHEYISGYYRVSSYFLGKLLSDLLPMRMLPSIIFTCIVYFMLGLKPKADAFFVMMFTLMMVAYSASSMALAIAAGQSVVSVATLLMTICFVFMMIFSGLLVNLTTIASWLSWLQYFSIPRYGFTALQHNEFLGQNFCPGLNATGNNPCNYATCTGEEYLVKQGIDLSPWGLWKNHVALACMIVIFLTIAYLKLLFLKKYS
Cytochrome P450 2C19 (Homo sapiens), sequence (P33261 whole entry, looked up): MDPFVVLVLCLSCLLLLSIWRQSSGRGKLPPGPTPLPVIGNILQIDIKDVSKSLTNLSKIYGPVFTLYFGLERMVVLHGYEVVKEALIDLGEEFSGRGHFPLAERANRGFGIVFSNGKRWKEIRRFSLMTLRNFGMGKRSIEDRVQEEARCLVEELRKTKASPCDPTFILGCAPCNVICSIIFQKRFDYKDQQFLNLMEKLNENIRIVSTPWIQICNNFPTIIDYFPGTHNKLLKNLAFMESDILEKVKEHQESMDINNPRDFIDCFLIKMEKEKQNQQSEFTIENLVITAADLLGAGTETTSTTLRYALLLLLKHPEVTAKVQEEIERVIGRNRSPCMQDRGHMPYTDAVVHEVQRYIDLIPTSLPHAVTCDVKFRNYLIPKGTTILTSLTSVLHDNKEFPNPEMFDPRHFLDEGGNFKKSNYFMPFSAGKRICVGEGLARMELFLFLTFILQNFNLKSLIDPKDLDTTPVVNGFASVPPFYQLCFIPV
Apoptosis regulator Bcl-2 (Homo sapiens), sequence (P10415 whole entry, looked up): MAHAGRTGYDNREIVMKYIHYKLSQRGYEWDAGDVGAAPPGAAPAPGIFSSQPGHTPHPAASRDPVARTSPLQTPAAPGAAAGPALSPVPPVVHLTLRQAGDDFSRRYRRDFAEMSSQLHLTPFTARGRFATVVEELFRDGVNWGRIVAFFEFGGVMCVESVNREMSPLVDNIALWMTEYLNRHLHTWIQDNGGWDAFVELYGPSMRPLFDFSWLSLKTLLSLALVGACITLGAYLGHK

O=C(O)c1cccc(N(Cc2cccnc2)c2ccc(OC(F)F)c(OC(F)F)c2)c1
active: [1] 90.6 µM | [4] 83.3 µM | [6] 79.9 µM | [12] 0.00316 µM
inactive: [2] | [3] | [5] | [7] | [8] | [9] | BCL2L11 (gene 10018) | [10] | [11] | Caspase-3 (Homo sapiens) | [13] | [14] | [15] | [16]

Nc1nc2ncc(CNc3ccc(C(=O)N[C@@H](CCC(=O)O)C(=O)O)cc3)nc2c(=O)[nH]1
inactive: [1] | [2] | [3] | [4] | [5] | [7] | [17] | [8] | [9] | BCL2L11 (gene 10018) | [10] | [18] | [11] | Caspase-3 (Homo sapiens) | [12] | [13] | [14] | [15] | [16]

CCC(C)(C)C(=O)O[C@H]1C[C@@H](C)C=C2C=C[C@H](C)[C@H](CC[C@@H]3C[C@@H](O)CC(=O)O3)[C@H]21
inactive: [2] | [3] | [5] | [6] | [7] | [8] | [9] | BCL2L11 (gene 10018) | [10] | [18] | [11] | Caspase-3 (Homo sapiens) | [14]
active: [1] 50 µM | [4] 13.5 µM

On1ccccc1=S
inactive: [1] | [2] | [3] | [4] | [5] | [7] | [17] | [8] | [9] | BCL2L11 (gene 10018) | [10] | [11] | Caspase-3 (Homo sapiens) | [12] | [13] | [14] | [15] | [16]

CC(=O)OC[C@H]1O[C@@](COC(C)=O)(O[C@H]2O[C@H](COC(C)=O)[C@@H](OC(C)=O)[C@H](OC(C)=O)[C@H]2OC(C)=O)[C@@H](OC(C)=O)[C@@H]1OC(C)=O
inactive: [1] | [2] | [3] | [4] | [5] | [7] | [17] | [8] | [9] | BCL2L11 (gene 10018) | [10] | [11] | Caspase-3 (Homo sapiens) | [12] | [13] | [14] | [15] | [16]

O=C1OC(=O)C2C3C=CC(C3)C12 (centres undefined)
inactive: [1] | [2] | [3] | [4] | [5] | [7] | [17] | [8] | [9] | BCL2L11 (gene 10018) | [10] | [11] | Caspase-3 (Homo sapiens) | [12] | [13] | [14] | [15] | [16]

CCCCCCCCO
inactive: [1] | [2] | [3] | [4] | [5] | [7] | [8] | [9] | BCL2L11 (gene 10018) | [10] | [18] | [11] | Caspase-3 (Homo sapiens) | [12] | [13] | [14] | [15] | [16]
